# Data as given in article PMC7819943, “Rice protein-binding microarrays: a tool to detect cis-acting elements near promoter regions in rice”.
# In all, about 39,000 sequences were measured (“fluorescence intensity (a.u.)”: median about 4,300, highest 2% from about 39,000 on). The sample as a whole holds a higher share of the highest values than the screen did.
# Target: T1, OsSMF1 (Oryza sativa, UniProt Q6ZLB0 1-436)
# T1 sequence: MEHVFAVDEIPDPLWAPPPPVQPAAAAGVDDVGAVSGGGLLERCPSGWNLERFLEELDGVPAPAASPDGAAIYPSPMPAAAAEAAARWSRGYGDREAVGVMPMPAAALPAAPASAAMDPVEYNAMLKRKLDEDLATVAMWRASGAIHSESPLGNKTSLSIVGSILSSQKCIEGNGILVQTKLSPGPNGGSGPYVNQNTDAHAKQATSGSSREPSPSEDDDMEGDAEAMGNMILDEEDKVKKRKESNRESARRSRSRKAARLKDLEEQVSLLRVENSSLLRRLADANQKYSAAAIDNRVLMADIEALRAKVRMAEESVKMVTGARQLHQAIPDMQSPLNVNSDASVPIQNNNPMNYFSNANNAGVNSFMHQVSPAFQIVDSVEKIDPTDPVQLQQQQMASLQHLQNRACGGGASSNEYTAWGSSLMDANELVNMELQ
# Assay: protein-binding microarray (RPBM); PBS, 2% BSA, 51.3 ng/ul salmon testes DNA, 50 uM zinc acetate, 200 nM TF, 25 C, 1 h; high values mean tight binding
# Conditions: protein: recombinant; tags: N-terminal polyhistidine and DsRed monomer fusion (pET32a); chain copies: 2; label: CyDye5-dUTP incorporated in the synthesized complementary strand; 3' TTTTT single-stranded linker to array surface; dsDNA, one strand shown
# In short: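 Binding signal is defined as the fluorescence intensity of each feature in arbitrary units, read on an Axon 4000B scanner. Transcription factors with N-terminal polyhistidine and DsRed fusions came from E. coli BL21-CodonPlus and were purified on Ni–NTA. They were incubated at 200 nM for 1 h at 25 °C on a custom Agilent array that had been made double-stranded with Cy5-dUTP, with 50 µM zinc acetate present, and the array was washed.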
row,Sequence,binding signal
1,ACGGCGACAGCGTGGAGCTCCACGACGGCAGCGACGTCGGCGGAGTCACCTAGTGCAG,3590 fluorescence intensity (a.u.)
2,GATAATTAAGCTGATAGCGAGACATAACAAGCTCTGTTCTCGGAGTCACCTAGTGCAG,49600 fluorescence intensity (a.u.)
3,TCCTTCAAGAATCCTATACTTCTTAAATCAGGAACATAATCGGAGTCACCTAGTGCAG,8910 fluorescence intensity (a.u.)
4,TTTAATGATCTTATAAATTGTAATGCTGATAGGTGGTTATCGGAGTCACCTAGTGCAG,3590 fluorescence intensity (a.u.)
5,CCATCTTCATCTCCATATCTTCTCCTCCTCGCGTCGGCAGCGGAGTCACCTAGTGCAG,3270 fluorescence intensity (a.u.)
6,GAGTTTGATAGCTTAGCAGAAATAGTTTTGCTGACGTGGCCGGAGTCACCTAGTGCAG,40700 fluorescence intensity (a.u.)
7,CTCTGCTCTCAAATGCTCTGTGTGCGATCAGGTATTCATGCGGAGTCACCTAGTGCAG,3270 fluorescence intensity (a.u.)
8,TGTTGCTCGGCCAAACGTACACACAGTTCGTTATATATCGCGGAGTCACCTAGTGCAG,12100 fluorescence intensity (a.u.)
9,CACCGCCCCATCGATCTCCGCCCGGCCGCCACCAATCTCGCGGAGTCACCTAGTGCAG,3310 fluorescence intensity (a.u.)
10,TGGTGCTGGTCCTCAACATGCATGTGCTATGGCAAGATCCCGGAGTCACCTAGTGCAG,42800 fluorescence intensity (a.u.)
11,GTAAATTTCATAAAATCCCACGTATTATGATTCAAATTGCCGGAGTCACCTAGTGCAG,5110 fluorescence intensity (a.u.)
12,GACGGCGCGGTCGACCCGCCGTCTGCCACGTCAGCTTGCCCGGAGTCACCTAGTGCAG,27400 fluorescence intensity (a.u.)
13,TGAGTGAATACACAGTACTATGACGACGATAAGGTTGGGGCGGAGTCACCTAGTGCAG,32700 fluorescence intensity (a.u.)
14,TCTATAAATATGATGTGGCTATGTACTCAGTACTCACCTGCGGAGTCACCTAGTGCAG,6690 fluorescence intensity (a.u.)
15,ACTATATATATACACTACGGTTGACAAAGACATCCCAACACGGAGTCACCTAGTGCAG,3240 fluorescence intensity (a.u.)
16,TCGACCCACCGTCTGCCACGTCAGCTTGCCGCCCACCAATCGGAGTCACCTAGTGCAG,28900 fluorescence intensity (a.u.)
17,CAAGAATGTACTGAGTACGTCTCAATCCACGTGTTTGAGCCGGAGTCACCTAGTGCAG,4960 fluorescence intensity (a.u.)
18,GCCGAGAAGGCATCAACGGCACTGGCGAGGCCCTCTCAGCCGGAGTCACCTAGTGCAG,39600 fluorescence intensity (a.u.)
19,CACGCCGCCGCCCGTCGCGAGCTCCACGTCGAGCAGCAGCCGGAGTCACCTAGTGCAG,4920 fluorescence intensity (a.u.)
20,TTAATTGAAATGCCACCTAAGCACCACGTCAGCACACAGACGGAGTCACCTAGTGCAG,18700 fluorescence intensity (a.u.)
21,CGCGATCCTGACAGTATATTCTATCTTTGACACAGTCTGACGGAGTCACCTAGTGCAG,3320 fluorescence intensity (a.u.)

row,Sequence,binding signal
1,TTCGGCGCAAATTTCTAATCATGATGTAATATAATTAGCTCGGAGTCACCTAGTGCAG,3270 fluorescence intensity (a.u.)
2,TGTGGACAATGCTAGAAAGTCTTACATTGTCAAACGGATGCGGAGTCACCTAGTGCAG,39500 fluorescence intensity (a.u.)
3,TCAGCGAATTGGTACGTACCCTTGTACGTGTTGACGCCATCGGAGTCACCTAGTGCAG,3650 fluorescence intensity (a.u.)
4,AATCAGATGATCGGTGCTGCAGCCATCATTGAAGCCTGTGCGGAGTCACCTAGTGCAG,3400 fluorescence intensity (a.u.)
5,CGCCGCGAAGGCGCGAAGCCCCGTCACCGCGCGCGCGCGCCGGAGTCACCTAGTGCAG,5540 fluorescence intensity (a.u.)
6,AGTTGAGCTCCTTGTCATTGATGAAGCTGCTGCTATTCCACGGAGTCACCTAGTGCAG,3740 fluorescence intensity (a.u.)
7,TCCACCACCGCCTGCCTCCATCCACCTCCACTGCAACCTCCGGAGTCACCTAGTGCAG,3670 fluorescence intensity (a.u.)
8,GTCCCCTGTTGCACTTAGATATTTAACTTTGTTAAGGATTCGGAGTCACCTAGTGCAG,4820 fluorescence intensity (a.u.)
9,GATTAAAACCAAAACTCATGATGGAAGTGGATGCATTTGCCGGAGTCACCTAGTGCAG,25500 fluorescence intensity (a.u.)
10,GAGTATTTGGCATGGTTGTAGCGTTGGTGACCTGAGTCATCGGAGTCACCTAGTGCAG,7270 fluorescence intensity (a.u.)
11,TTCTCCGGCCGCCGCCGCCATCGCCGCCGGCCGTAGCATGCGGAGTCACCTAGTGCAG,56000 fluorescence intensity (a.u.)
12,ACTCTGCCGGCAGGCGTACGTGTGTCCCGGCATTTGGTCGCGGAGTCACCTAGTGCAG,4500 fluorescence intensity (a.u.)
13,ATCACTCTACTTTGTCTGTGTCATATTATAAGCTGCTTGACGGAGTCACCTAGTGCAG,5640 fluorescence intensity (a.u.)
14,GGCCGCTGATCTACGTGGCGGCAGTTCGGTACAGGTGGTGCGGAGTCACCTAGTGCAG,10500 fluorescence intensity (a.u.)
15,CCCACGGCGCAACGATGACGATGACGATGCCCTTCCGGCGCGGAGTCACCTAGTGCAG,46900 fluorescence intensity (a.u.)
16,ATGAACTCATGCAACATTACTGGCTGATGCATCAACTTTACGGAGTCACCTAGTGCAG,3270 fluorescence intensity (a.u.)
17,CCGGCCACCGCCCTCCCGCCGCACGGGCCACCGGCCACCGCGGAGTCACCTAGTGCAG,3460 fluorescence intensity (a.u.)
18,ATTCCAATTCCAGCTCAATGCTGCACGGAATCTCCTCTTCCGGAGTCACCTAGTGCAG,4140 fluorescence intensity (a.u.)
19,ATATAAGATGTAACTATTACGATGTTTCATGATACAAGTACGGAGTCACCTAGTGCAG,15000 fluorescence intensity (a.u.)
20,CGGCGAAGTAGCAAGGGTTGAGTCTGCATCATCAACCAATCGGAGTCACCTAGTGCAG,3370 fluorescence intensity (a.u.)
21,AGTAACCGACTCCTTTCCAACGTGTTCCCCACGAAGCCGGCGGAGTCACCTAGTGCAG,4560 fluorescence intensity (a.u.)
